ChEMBL document CHEMBL2218924, “A broad activity screen in support of a chemogenomic map for kinase signalling research and drug discovery” (Biochem J, 2013)

Assays:
[1] = biological target: ALK tyrosine kinase receptor (Homo sapiens) (UniProt Q9UM73); settings: at 10 µM
[2] = biological target: T1, AMP-activated protein kinase (AMPK) alpha-1/beta-1/gamma-1 (Homo sapiens) (UniProt P54619+Q9Y478+Q13131); settings: at 1 µM
[3] = biological target: T1, AMP-activated protein kinase (AMPK) alpha-1/beta-1/gamma-1 (Homo sapiens); settings: at 10 µM
[4] = biological target: T2, AMP-activated protein kinase, AMPK (Homo sapiens) (UniProt P54646+O43741+P54619+Q9UGJ0+Q9Y478+Q13131+Q9UGI9); settings: at 1 µM
[5] = biological target: T2, AMP-activated protein kinase, AMPK (Homo sapiens); settings: at 10 µM
[6] = biological target: Platelet-derived growth factor receptor alpha (Homo sapiens) (UniProt P16234); settings: at 1 µM
Chain of Platelet-derived growth factor receptor alpha (Homo sapiens) (P16234 whole entry): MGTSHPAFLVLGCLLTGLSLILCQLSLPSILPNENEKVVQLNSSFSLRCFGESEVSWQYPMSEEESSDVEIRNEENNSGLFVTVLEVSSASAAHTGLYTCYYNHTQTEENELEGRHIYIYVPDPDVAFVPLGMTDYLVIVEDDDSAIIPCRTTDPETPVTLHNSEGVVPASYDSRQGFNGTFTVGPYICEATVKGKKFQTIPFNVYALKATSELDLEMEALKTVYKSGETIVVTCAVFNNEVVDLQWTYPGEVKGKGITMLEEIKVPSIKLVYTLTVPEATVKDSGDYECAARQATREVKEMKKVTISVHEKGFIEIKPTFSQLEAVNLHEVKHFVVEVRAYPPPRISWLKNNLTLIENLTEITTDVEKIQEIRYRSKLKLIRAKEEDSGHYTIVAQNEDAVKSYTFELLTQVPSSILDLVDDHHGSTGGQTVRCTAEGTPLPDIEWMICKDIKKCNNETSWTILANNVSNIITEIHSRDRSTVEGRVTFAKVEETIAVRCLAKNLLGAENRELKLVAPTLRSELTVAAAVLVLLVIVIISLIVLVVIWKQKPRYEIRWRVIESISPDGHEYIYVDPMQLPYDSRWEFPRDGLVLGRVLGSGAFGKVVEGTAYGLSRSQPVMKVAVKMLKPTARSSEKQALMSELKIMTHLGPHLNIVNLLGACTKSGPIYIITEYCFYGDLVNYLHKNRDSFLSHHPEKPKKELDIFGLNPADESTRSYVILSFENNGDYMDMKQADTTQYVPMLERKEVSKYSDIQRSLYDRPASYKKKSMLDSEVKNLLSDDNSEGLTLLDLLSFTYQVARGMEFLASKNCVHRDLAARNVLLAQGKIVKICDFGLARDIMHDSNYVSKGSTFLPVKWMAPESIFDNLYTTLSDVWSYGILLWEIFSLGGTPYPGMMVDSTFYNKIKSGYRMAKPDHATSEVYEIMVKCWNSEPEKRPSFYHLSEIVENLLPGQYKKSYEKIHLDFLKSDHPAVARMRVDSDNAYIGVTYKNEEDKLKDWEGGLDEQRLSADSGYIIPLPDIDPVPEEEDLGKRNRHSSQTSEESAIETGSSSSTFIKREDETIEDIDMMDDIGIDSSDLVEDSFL

[7] = biological target: Platelet-derived growth factor receptor alpha (Homo sapiens) (UniProt P16234); settings: at 10 µM
[8] = biological target: Platelet-derived growth factor receptor beta (Homo sapiens) (UniProt P09619); settings: at 1 µM
Chain of Platelet-derived growth factor receptor beta (Homo sapiens) (P09619 whole entry): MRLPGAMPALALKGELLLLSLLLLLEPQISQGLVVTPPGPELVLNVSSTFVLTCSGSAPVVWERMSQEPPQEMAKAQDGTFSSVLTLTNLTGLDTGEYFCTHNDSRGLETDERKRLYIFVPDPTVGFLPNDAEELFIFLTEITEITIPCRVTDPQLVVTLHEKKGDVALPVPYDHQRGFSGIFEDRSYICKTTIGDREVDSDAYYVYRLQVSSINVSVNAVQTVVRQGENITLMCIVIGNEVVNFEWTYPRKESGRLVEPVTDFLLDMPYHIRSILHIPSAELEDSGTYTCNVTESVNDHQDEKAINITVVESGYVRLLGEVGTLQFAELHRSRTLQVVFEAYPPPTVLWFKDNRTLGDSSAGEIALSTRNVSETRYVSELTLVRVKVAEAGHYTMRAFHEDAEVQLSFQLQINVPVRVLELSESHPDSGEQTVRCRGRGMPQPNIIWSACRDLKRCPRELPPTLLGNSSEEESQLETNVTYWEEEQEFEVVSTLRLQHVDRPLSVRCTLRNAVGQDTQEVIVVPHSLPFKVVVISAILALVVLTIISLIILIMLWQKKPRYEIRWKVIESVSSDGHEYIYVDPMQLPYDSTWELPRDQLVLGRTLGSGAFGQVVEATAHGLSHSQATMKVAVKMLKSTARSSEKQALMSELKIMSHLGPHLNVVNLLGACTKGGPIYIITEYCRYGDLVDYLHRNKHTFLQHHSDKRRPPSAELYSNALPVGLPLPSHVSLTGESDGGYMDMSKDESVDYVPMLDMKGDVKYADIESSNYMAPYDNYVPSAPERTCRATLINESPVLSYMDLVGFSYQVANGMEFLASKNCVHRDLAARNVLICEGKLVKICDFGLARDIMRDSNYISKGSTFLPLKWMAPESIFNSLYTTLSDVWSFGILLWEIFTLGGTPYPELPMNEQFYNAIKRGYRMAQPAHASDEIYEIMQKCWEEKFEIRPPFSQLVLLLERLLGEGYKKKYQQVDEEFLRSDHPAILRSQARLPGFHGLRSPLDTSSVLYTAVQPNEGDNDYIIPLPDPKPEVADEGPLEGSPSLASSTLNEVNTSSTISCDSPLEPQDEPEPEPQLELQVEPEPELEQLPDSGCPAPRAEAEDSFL

[9] = biological target: Platelet-derived growth factor receptor beta (Homo sapiens) (UniProt P09619); settings: at 10 µM
[10] = biological target: T3, 3-phosphoinositide-dependent protein kinase 1 (Homo sapiens) (UniProt O15530); settings: at 1 µM
T3 sequence (whole entry): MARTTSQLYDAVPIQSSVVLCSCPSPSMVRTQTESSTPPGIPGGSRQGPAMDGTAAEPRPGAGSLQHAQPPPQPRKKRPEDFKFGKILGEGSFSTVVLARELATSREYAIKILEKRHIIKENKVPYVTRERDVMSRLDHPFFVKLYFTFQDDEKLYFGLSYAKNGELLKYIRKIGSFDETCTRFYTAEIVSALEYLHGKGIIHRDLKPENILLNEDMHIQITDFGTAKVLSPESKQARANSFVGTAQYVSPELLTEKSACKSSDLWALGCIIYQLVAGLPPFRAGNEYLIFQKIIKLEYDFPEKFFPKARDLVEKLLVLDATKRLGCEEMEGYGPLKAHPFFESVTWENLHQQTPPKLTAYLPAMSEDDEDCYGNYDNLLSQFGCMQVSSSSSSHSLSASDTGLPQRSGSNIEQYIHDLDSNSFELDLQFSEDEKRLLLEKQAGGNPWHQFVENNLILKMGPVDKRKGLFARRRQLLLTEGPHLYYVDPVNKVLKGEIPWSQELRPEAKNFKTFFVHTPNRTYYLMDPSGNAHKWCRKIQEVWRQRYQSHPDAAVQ

[11] = biological target: T3, 3-phosphoinositide-dependent protein kinase 1 (Homo sapiens); settings: at 10 µM
[12] = biological target: cAMP-dependent protein kinase catalytic subunit alpha (Homo sapiens) (UniProt P17612); settings: at 1 µM
[13] = biological target: cAMP-dependent protein kinase catalytic subunit alpha (Homo sapiens) (UniProt P17612); settings: at 10 µM
[14] = biological target: RAC-gamma serine/threonine-protein kinase (Homo sapiens) (UniProt Q9Y243); settings: at 1 µM
Chain of RAC-gamma serine/threonine-protein kinase (Homo sapiens) (Q9Y243 whole entry): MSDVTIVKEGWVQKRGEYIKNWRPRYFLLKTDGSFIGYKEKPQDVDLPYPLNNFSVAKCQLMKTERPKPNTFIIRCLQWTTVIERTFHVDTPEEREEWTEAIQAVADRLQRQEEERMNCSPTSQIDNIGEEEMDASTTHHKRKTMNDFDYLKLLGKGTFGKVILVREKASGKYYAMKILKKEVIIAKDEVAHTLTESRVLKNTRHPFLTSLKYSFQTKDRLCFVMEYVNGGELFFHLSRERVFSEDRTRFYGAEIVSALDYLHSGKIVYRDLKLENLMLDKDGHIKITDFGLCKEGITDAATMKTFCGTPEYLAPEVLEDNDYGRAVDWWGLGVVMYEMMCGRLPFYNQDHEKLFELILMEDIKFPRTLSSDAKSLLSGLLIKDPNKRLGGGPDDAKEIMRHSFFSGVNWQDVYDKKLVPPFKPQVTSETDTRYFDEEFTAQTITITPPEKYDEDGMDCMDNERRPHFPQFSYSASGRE

[15] = biological target: RAC-gamma serine/threonine-protein kinase (Homo sapiens) (UniProt Q9Y243); settings: at 10 µM
[16] = biological target: T4, NUAK family SNF1-like kinase 1 (Homo sapiens) (UniProt O60285); settings: at 1 µM
T4 sequence (whole entry): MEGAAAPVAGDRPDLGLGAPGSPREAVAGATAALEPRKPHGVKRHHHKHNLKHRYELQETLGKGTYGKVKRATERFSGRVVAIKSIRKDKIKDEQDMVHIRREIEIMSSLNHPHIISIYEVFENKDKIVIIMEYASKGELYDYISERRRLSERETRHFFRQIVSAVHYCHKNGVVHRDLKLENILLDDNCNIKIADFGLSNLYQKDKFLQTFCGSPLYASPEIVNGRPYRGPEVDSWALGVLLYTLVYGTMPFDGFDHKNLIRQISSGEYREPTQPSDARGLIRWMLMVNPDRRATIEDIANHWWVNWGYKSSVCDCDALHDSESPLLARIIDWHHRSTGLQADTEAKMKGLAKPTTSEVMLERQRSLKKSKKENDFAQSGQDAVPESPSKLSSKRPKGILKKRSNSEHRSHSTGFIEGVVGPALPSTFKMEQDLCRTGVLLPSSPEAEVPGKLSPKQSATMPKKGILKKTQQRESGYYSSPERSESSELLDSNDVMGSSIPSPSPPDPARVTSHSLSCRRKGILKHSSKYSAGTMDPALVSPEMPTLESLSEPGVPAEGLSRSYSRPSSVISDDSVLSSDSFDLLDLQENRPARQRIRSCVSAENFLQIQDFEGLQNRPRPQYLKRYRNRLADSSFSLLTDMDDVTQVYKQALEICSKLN

[17] = biological target: T4, NUAK family SNF1-like kinase 1 (Homo sapiens); settings: at 10 µM
[18] = biological target: T5, Activin receptor type-1B (Homo sapiens) (UniProt P36896); settings: at 1 µM
T5 sequence (whole entry): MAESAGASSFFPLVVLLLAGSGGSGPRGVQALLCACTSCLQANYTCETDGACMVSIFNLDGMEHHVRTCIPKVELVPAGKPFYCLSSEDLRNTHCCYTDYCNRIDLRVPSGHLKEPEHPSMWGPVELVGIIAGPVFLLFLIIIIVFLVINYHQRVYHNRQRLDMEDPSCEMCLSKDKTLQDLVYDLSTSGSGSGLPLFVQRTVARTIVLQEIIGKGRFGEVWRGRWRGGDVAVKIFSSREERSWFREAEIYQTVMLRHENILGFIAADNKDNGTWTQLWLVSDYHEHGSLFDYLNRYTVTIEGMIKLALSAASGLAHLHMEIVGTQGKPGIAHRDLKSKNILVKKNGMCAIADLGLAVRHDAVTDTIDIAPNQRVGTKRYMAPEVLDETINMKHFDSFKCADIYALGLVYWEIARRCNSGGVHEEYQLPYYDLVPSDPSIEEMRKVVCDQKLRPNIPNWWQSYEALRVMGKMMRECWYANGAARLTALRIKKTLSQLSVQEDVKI

[19] = biological target: T5, Activin receptor type-1B (Homo sapiens); settings: at 10 µM
[20] = biological target: T6, Mitogen-activated protein kinase kinase kinase 5 (Homo sapiens) (UniProt Q99683); settings: at 1 µM
T6 sequence (whole entry): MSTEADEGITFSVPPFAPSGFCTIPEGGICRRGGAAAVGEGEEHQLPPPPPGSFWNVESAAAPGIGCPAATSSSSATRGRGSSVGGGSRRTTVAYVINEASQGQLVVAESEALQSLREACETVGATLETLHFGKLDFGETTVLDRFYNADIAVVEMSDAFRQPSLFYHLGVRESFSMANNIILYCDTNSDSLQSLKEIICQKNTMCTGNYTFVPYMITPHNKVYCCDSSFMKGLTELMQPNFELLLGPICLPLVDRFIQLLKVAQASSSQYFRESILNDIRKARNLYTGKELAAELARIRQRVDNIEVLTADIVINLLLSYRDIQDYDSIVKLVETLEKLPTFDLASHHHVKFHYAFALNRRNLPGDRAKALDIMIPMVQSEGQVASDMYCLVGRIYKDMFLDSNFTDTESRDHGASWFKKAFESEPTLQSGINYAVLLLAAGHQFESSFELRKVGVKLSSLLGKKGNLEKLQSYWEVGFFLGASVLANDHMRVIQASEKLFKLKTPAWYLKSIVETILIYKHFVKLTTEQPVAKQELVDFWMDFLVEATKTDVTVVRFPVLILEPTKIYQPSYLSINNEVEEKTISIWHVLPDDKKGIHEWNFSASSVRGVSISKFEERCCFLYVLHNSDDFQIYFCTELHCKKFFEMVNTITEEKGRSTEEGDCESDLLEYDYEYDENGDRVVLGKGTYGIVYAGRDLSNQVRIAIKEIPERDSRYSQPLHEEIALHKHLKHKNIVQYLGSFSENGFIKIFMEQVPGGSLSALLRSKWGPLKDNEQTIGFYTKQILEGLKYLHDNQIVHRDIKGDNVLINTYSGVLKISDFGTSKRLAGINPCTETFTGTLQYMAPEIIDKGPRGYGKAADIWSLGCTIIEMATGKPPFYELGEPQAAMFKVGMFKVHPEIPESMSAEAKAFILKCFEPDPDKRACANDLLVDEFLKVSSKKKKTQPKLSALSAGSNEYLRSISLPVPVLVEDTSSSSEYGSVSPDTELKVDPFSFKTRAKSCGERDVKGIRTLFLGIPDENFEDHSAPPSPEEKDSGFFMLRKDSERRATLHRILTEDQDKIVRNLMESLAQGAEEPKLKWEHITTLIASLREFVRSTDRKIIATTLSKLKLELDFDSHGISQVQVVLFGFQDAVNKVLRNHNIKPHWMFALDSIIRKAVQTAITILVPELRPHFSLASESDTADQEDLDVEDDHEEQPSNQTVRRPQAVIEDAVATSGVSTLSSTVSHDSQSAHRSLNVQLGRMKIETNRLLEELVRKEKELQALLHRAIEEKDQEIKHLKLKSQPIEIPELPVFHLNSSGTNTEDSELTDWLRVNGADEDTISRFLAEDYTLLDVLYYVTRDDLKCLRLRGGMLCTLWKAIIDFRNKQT

T1 sequence (P54619 whole entry): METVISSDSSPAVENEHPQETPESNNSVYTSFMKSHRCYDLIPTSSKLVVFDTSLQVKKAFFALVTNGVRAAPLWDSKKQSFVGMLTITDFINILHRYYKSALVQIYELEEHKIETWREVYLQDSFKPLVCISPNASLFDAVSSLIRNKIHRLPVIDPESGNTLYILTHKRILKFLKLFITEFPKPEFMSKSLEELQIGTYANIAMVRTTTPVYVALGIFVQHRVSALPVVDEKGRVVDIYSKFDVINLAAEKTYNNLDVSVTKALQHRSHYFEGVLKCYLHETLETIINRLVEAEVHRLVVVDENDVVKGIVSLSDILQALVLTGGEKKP
T1 sequence (Q13131 whole entry partner): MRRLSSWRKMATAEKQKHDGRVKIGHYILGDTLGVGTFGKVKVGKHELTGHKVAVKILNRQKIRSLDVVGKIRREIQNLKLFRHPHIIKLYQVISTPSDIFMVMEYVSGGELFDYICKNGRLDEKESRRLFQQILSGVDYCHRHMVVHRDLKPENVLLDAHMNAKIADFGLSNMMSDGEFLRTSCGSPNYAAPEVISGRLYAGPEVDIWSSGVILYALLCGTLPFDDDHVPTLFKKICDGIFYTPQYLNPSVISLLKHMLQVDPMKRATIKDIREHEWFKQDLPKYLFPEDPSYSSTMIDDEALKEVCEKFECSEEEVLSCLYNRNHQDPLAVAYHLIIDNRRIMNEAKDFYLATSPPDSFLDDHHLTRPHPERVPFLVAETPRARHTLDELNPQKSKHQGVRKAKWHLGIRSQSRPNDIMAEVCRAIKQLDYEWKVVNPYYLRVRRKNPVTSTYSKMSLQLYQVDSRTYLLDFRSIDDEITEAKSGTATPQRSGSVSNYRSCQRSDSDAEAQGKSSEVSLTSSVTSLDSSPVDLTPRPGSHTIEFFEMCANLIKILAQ
T1 sequence (Q9Y478 2-270 partner limits assumed): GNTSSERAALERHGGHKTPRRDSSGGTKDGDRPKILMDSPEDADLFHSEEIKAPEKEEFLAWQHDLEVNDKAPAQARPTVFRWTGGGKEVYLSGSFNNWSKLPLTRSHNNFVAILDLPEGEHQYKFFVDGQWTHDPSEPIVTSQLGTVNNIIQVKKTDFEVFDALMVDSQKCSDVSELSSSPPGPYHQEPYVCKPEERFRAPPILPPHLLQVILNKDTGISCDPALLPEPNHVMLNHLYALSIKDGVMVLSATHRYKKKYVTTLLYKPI

SMILES: NC(=O)Nc1sc(-c2ccc(F)cc2)cc1C(N)=O
- residual activity [1]: 31%
- residual activity [2]: 69%
- residual activity [3]: 27%
- residual activity [4]: 66%
- residual activity [5]: 25%
- residual activity [6]: 41%
- residual activity [7]: 20%
- residual activity [8]: 89%
- residual activity [9]: 55%
- residual activity [10]: 57%
- residual activity [11]: 17%
- residual activity [12]: 92%
- residual activity [13]: 82%
- residual activity [14]: 85%
- residual activity [15]: 55%

SMILES: N#C/C(=C\c1ccc(O)c(O)c1)C(=O)NCc1ccccc1
- residual activity [2]: 87%
- residual activity [3]: 53%
- residual activity [4]: 124%
- residual activity [5]: 70%
- residual activity [16]: 100%
- residual activity [17]: 100%
- residual activity [6]: 122%
- residual activity [7]: 100%
- residual activity [12]: 76%
- residual activity [13]: 75%
- residual activity [15]: 83%

SMILES: c1ccc(-c2cnc(Nc3ccc(OCCN4CCCC4)cc3)s2)cc1
- residual activity [18]: 131%
- residual activity [19]: 115%
- residual activity [4]: 81%
- residual activity [5]: 28%
- residual activity [16]: 74%
- residual activity [17]: 27%
- residual activity [6]: 7%
- residual activity [7]: 1%
- residual activity [8]: 3%
- residual activity [9]: 0%
- residual activity [10]: 113%
- residual activity [11]: 114%
- residual activity [12]: 78%
- residual activity [13]: 133%

SMILES: O=c1cc(N2CCOCC2)oc2c1ccc1ccccc12
- residual activity [19]: 104%
- residual activity [2]: 110%
- residual activity [3]: 94%
- residual activity [4]: 105%
- residual activity [5]: 90%
- residual activity [16]: 101%
- residual activity [17]: 85%
- residual activity [20]: 88%
- residual activity [8]: 98%
- residual activity [12]: 101%
- residual activity [13]: 104%
- residual activity [14]: 111%
- residual activity [15]: 102%

SMILES: COc1cc2c(cc1OC)-c1n[nH]c(Nc3cccc(F)c3)c1C2
- residual activity [2]: 80%
- residual activity [3]: 65%
- residual activity [5]: 69%
- residual activity [17]: 68%
- residual activity [20]: 74%
- residual activity [6]: 2%
- residual activity [7]: 1%
- residual activity [8]: 11%
- residual activity [9]: 1%
- residual activity [10]: 104%
- residual activity [11]: 106%
- residual activity [13]: 98%
- residual activity [15]: 109%

SMILES: O=C(Nc1nc2ccccc2n1CCN1CCOCC1)c1cccc([N+](=O)[O-])c1
- residual activity [1]: 75%
- residual activity [4]: 79%
- residual activity [5]: 83%
- residual activity [17]: 66%
- residual activity [20]: 113%
- residual activity [8]: 104%
- residual activity [9]: 81%
- residual activity [10]: 104%
- residual activity [11]: 81%
- residual activity [13]: 80%
- residual activity [14]: 103%
- residual activity [15]: 84%

SMILES: NC(=O)c1cccc(-c2cc(Nc3ccc(OC(F)(F)F)cc3)ncn2)c1
- residual activity [2]: 99%
- residual activity [3]: 93%
- residual activity [5]: 83%
- residual activity [17]: 90%
- residual activity [20]: 90%

SMILES: Nc1ncnc2c1cnn2-c1ccccc1
- residual activity [2]: 96%
- residual activity [3]: 90%
- residual activity [5]: 83%
- residual activity [16]: 99%
- residual activity [17]: 87%
- residual activity [20]: 100%
- residual activity [7]: 101%
- residual activity [11]: 87%
- residual activity [15]: 73%
